Compounds with a hit are over-represented: about 0.44% of the library has one in this group of screens.
EPAC2 agonist – agonists of human EPAC2 (RAPGEF4); Q8WZA2; 0.079% of 360,000 active; EPAC2 activation, biochemical qHTS; response scale: 100% = 6.5 mM cAMP response; Potency, µM (highest dose often 154 µM), inactives show at the highest dose activation, most hits filed as activators; also: nearly all actives have a fitted effect of over 50% in size
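Fluorescence exchange assay: 100 nM EPAC2 with 250 nM RAP1B-BODIPY-GDP and 50 uM GDP; compounds tested as a concentration-titration series (qHTS). Loss of Rap1-bound BODIPY-GDP fluorescence read at 480/540 nm; data normalized to 6.5 mM cAMP.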
EPAC2 antagonist – antagonists of human EPAC2; Q8WZA2; EPAC2 GEF exchange of Rap1B-BODIPY-GDP, fluorescence; Potency, µM (doses to about 114 µM), without a hit: top-dose activity, negative = inhibition, actives largely listed as inhibitors; 0.18% of 360,000 active; AID 720708; also: % is scaled to controls: 0 for no effect and ±100 for the full control effect; nearly all actives have a fitted effect of over 45% in size
EPAC1 ag – activates human EPAC1 exchange factor | O95398 | EPAC1 agonist qHTS, biochemical assay; response scale: 100% = response to 6.5 mM cAMP | Potency, µM (series often up to 154 µM), without a hit: top-dose activation, usual class: activators | 0.073% of 360,000 active; also: nearly all actives have a fitted effect of over 60% in size
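Nucleotide exchange by EPAC1 (100 nM) on Rap1B–BODIPY-GDP (250 nM) in the presence of 50 uM GDP is tracked fluorescently at 480/540 nm over 30 min. Signals are normalized to a 6.5 mM cAMP control.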
EPAC1 antag – EPAC1 (human) antagonism. EPAC1 GEF assay, Rap1b-BODIPY-GDP exchange fluorescence. 0.14% of 360,000 active. AID 720709. O95398. Potency, µM (highest dose often 115 µM), for the others: at the highest dose activity change, negative = inhibition, actives largely listed as inhibitors;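 also: plate controls were vehicle for no effect and positive control for full effect; nearly all actives have a fitted effect of over 50% in size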
USP1-UAF1 inh – inhibitors of human USP1/UAF1 deubiquitinase; recombinant USP1/UAF1, Ub-Rhodamine cleavage fluorescence; Potency, µM (series often up to 57.1 µM), for inactives: at the highest dose activity change, negative = inhibition, actives largely listed as inhibitors; 0.23% of 390,000 active; AID 743255; also: % is scaled to controls: 0 for no effect and ±100 for the full control effect; nearly all actives have a fitted effect of over 60% in size
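Step one: compound is pinned into 1nM USP1/UAF1 in HEPES pH 7.8 buffer with TCEP. Step two: 15 min room-temperature incubation. Step three: Ub-Rho (150nM final) starts cleavage, tracked by fluorescence over six one-minute reads.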
Active calls of the source: *; ? = inconclusive; · = not tested or not shown; + = active, no number. Calls follow the shape of the dose curve; as a rule, active = well fitted curve in the direction sought with a large enough effect; inconclusive = small, poorly fitted or top-dose-only effect, or another doubt; inactive = no such curve, though single readings can be large; an effect the other way counts as inactive or inconclusive. Potency is read from the fitted curve at half-maximal effect.

SMILES	EPAC2 agonist	EPAC2 antagonist	EPAC1 ag	EPAC1 antag	USP1-UAF1 inh
CC(C)(C)NC(=O)C(c1cc2ccccc2o1)n1c(=O)c(-c2ccccc2)nc2ccccc21 (configuration not stated)	11%	2%	11%	-1%	·
COc1cc(NC(=O)c2cc3ccccc3o2)c(OC)cc1Cl	6%	4%	7%	-7%	-19%
COc1ccc(-c2csc3nc(C)nc(N4CCCCC4)c23)cc1OC	8%	28µM*	-1%	-4%	-14%
CC(=O)N1N=C(c2cccc([N+](=O)[O-])c2)OC1c1ccc(Br)cc1 (configuration not stated)	11%	-4%	-2%	-8%	-20%
N#CC(C(=O)NCCc1ccccc1)c1nc2ccccc2nc1N1CCOCC1 (configuration not stated)	12%	?	16%	43%	10%
O=C(c1cccs1)N1CCCc2cc(NS(=O)(=O)c3ccc(F)cc3)ccc21	·	·	·	·	1%
CCc1ccc(S(=O)(=O)/N=C2/C=C(Sc3ncn[nH]3)C(=O)c3ccccc32)cc1	10%	40µM*	1%	?	1.8µM*
COc1ccccc1CNC(=O)C1CCN(c2nc3ccc(Cl)cc3[nH]2)CC1	·	·	·	·	-31%
CCOc1cccc(CNn2cnnc2)c1OCc1ccccc1Cl	0%	-1%	5%	7%	-2%
CCOc1cc(S(=O)(=O)N(CC)CC)ccc1Cl	2%	40µM*	6%	-4%	-23%
CCCCn1c(NS(=O)(=O)c2ccccc2)c(S(=O)(=O)c2ccc(C)cc2)c2nc3ccccc3nc21	-18%	-9%	-1%	50µM*	28µM*
CCOc1cc(CNc2ccc(O)cc2)cc(Cl)c1OCc1ccccc1	·	·	·	·	28µM*
COCCCn1c(=O)/c(=C\c2ccccc2OC(C)C)s/c1=C(/C#N)C(=O)Nc1ccc(C(=O)O)cc1	-5%	-7%	112µM*	19%	-14%
Cc1cc(Cl)ccc1NC(=O)c1cc2ccccn2n1	·	·	·	·	-26%
Cc1oc(-c2cccc(Br)c2)nc1Cn1c(SCc2cccc(F)c2)nc2cccnc21	·	·	·	·	-17%
CCc1nnc(NS(=O)(=O)c2ccc(NC(=S)NC(=O)/C=C/c3ccc(F)cc3)cc2)s1	-1%	-3%	-6%	22µM*	-12%
NC(=O)CSc1nc2c(sc3ccccc32)c(=O)n1CCCC(=O)NCC1CCCO1 (configuration not stated)	-4%	92%	+	123%	?
O=[N+]([O-])c1ccccc1N=Nc1ccc(O)cc1O	-1%	-1%	-4%	?	?
C[C@@H]1CC=C[C@@H]2[C@H]1C(=O)N(Cc1ccccc1)[C@H]2c1ccccc1Br	8%	25µM*	-16%	-25%	-11%
Cc1ccc(S(=O)(=O)/N=C2/C=C(Sc3ncn[nH]3)C(=O)c3ccccc32)cc1	19%	20µM*	-6%	45µM*	1µM*
O=S(c1cc(Cl)cc(Cl)c1O)c1cc(Cl)cc(Cl)c1O	-7%	38µM*	-5%	40µM*	·
Cc1[nH]c(=O)nc(SCc2cccc(Cl)c2)c1C#N	-4%	-1%	-1%	?	-16%
COc1ccc(C(=O)c2ccccc2Cl)cc1	16%	-26%	8%	9%	-10%
O=C(O)c1cccc(NC2=C(N3CCOCC3)C(=O)c3ccccc3C2=O)c1	-1%	-6%	1%	-15%	32µM*
